# Test results taken from paper PMC4336329 (PLoS ONE, 2015).
# The whole screen tested about 310,000 compounds, of which about 14,000 (4.5%) showed an effect of 50% or more. The effect is printed as a negative number. The full list was thinned out, with strong results kept by preference.
# Target: human ether-à-go-go-related gene (hERG) potassium channel (human, UniProt Q12809)
# Test: primary screen, population patch clamp on CHO cells stably expressing hERG; higher = less effect of the substance
# 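Note: peak tail current of the secondary pulse compared with the same well before compound.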
# Chain of human ether-à-go-go-related gene (hERG) potassium channel (Q12809 whole entry, looked up): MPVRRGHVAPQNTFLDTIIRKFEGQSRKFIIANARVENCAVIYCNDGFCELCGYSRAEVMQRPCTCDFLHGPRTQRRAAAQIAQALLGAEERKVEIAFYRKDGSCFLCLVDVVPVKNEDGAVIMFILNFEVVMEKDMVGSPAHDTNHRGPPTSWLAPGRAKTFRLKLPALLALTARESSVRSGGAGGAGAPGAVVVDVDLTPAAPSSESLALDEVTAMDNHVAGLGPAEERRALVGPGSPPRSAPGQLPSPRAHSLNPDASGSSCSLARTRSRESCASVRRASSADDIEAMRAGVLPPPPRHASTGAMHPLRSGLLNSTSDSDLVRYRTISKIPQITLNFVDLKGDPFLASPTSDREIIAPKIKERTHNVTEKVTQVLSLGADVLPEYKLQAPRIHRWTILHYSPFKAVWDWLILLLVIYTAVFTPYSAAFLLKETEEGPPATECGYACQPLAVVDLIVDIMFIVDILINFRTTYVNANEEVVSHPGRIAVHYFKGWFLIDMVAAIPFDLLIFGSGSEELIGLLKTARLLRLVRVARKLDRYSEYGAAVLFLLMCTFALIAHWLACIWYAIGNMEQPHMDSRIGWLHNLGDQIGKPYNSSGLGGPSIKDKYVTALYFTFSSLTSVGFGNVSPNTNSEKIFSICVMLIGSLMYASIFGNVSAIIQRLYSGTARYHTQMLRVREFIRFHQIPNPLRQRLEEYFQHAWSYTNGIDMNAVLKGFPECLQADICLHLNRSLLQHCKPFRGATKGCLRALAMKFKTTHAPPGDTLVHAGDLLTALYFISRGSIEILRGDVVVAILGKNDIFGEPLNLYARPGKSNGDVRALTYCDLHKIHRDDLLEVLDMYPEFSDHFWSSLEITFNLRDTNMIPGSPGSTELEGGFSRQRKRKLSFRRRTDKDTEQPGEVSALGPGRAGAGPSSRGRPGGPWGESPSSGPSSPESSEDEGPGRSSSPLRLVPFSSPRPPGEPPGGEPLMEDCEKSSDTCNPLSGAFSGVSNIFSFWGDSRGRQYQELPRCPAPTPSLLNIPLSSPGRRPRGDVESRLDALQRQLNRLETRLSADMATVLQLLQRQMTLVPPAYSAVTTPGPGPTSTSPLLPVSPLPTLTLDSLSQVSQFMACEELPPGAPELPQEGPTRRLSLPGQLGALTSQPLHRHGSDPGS
row,SMILES,"hERG current change (%, negative = inhibition) at 10uM"
1,C=C1CCC2[C@](C)(CO)[C@H](O)CC[C@@]2(C)[C@@H]1C/C=C1\C(=O)OC[C@H]1O (some centres unmarked),18.9%
2,COc1ccc(Cn2c(C)nc3c(c(=O)c4ccccc4n3C)c2=O)cc1,-44.5%
3,COc1ccc(OCC(O)CN2CCC(CN3C(=O)c4cccc5cccc(c45)C3=O)CC2)cc1.Cl (centres unmarked),-59.1%
4,COc1ccccc1C1C(C(=O)c2sc(C)nc2C)=C(O)C(=O)N1CCN1CCOCC1 (centres unmarked),4.26%
5,Clc1ccc2c(c1)c1cc(Cl)ccc1n2CN1CCOCC1,-1.99%
6,O=C(NC1CCN(C(=O)NCc2ccccc2)CC1)c1ccc(F)cc1,-15.8%
7,CN1CCCCC1CCN1c2ccccc2Sc2ccc(S(C)=O)cc21.O=S(=O)(O)c1ccccc1 (centres unmarked),-56%
8,Cn1c(=O)c2c(nc(N3CCOCC3)n2C)n(C)c1=O,-4.44%
9,COc1cc(SC)ccc1C(=O)Nc1ccc(Br)cn1,14.4%
10,O=C(COc1ccc([N+](=O)[O-])cc1)NCc1cccnc1,-33.4%
11,COc1ccc(OC)c(C2N(c3cc(C)on3)C(=O)C3CCCN32)c1 (centres unmarked),10.8%
12,O=C(COC(=O)c1ccc([N+](=O)[O-])o1)Nc1cccc(S(=O)(=O)N2CCOCC2)c1,-19.4%
13,O=S(=O)(c1ccc(Cl)cc1)N1CCC(c2nc3ccccc3[nH]2)CC1,1.05%
14,O=C(CNCc1ccccc1)Nc1ccc(Oc2ccccc2)cc1,-18.7%
15,COc1ccc(C2CC(c3ccccc3)Nc3nc(N)nn32)cc1 (centres unmarked),-25%
16,N#Cc1ccc(-c2ccc(OCC(O)CN3CCOCC3)cc2)cc1 (centres unmarked),-18.4%
17,CCc1[nH]nc(C(=O)N2CCCC(N3CCN(c4ccccc4C)CC3)C2)c1C (centres unmarked),-23.8%
18,COc1ccc(N2C(=O)CSC2c2cccs2)cc1 (centres unmarked),-3.37%
19,CCOC(=O)C1CCN(c2ncnc3c2cnn3C)CC1,6.3%
20,CCC(CC)NC(=O)CCCSc1nc2ccccc2[nH]1,22.3%
21,CCc1ccc(NC2=NCC(c3ccccc3)S2)cc1 (centres unmarked),-17.5%
22,CCOc1ccc2nc(N3CCCC(C(=O)NCCCN4CCOCC4)C3)sc2c1 (centres unmarked),-19.6%

row,SMILES,"hERG current change (%, negative = inhibition) at 10uM"
1,Cc1ccc(CSCC(Nc2ccc(C(=O)O)cc2[N+](=O)[O-])C(=O)O)cc1 (centres unmarked),6.66%
2,Cc1ccc(C2(COC(=O)C(C)C)CO2)c(OC(=O)C(C)C)c1 (centres unmarked),2.15%
3,CC1CC(C#N)N(N(C)C)C1=C(C#N)C#N (centres unmarked),11.3%
4,Cc1ccc(-c2cc(-c3ccccc3)c(C#N)c(Br)n2)cc1,-4.18%
5,CCc1ccccc1N1C(=O)/C(=C/c2ccc(N3CCN(C)CC3)o2)C(=O)NC1=S,1.18%
6,CN1CCN(NC(=O)/C=C/c2cccc(Cl)c2)CC1,-6.09%
7,CCCCN(Cc1ccccc1)C(=O)C1CCN(Cc2sccc2C)CC1.O=C(O)C(=O)O,-68.3%
8,CC1(CCC#N)N=C(SCCC#N)N(c2ccccc2)C1=O (centres unmarked),2.7%
9,CCN(CC)CCn1nc2c3c(cccc3c1=O)-c1ccccc1-2,-70.2%
10,O=C(O)C(=O)O.c1ccc(COc2ccc(OCCCCN3CCCC3)cc2)cc1,-64%
11,COc1ccccc1Nc1nc(N)nc(CN(C)C2CCCCC2)n1,-35.8%
12,Br.CCCCCCCCCn1ccc(=N)cc1,-66%
13,CCn1c(COc2ccccc2OC)nc2ccccc21,2.28%
14,O=C(c1ccc(F)cc1)C1CCN(C(=O)NCc2ccccc2)CC1,-6.67%
15,CC(C)CC(=O)NC1(C(F)(F)F)C(=O)Nc2c1c(=O)n(C)c(=O)n2C (centres unmarked),10.5%
16,OCC1(Cc2cccc(C(F)(F)F)c2)CCN(Cc2cc(F)cc(F)c2)CC1,-43.4%
17,Cc1noc(C)c1S(=O)(=O)N1CCC(C(=O)N2CCN(c3ccc(F)cc3)CC2)CC1,-41.4%
18,O=C(Cc1c(F)cccc1Cl)NCCCn1ccnc1,-24.6%
19,O=C(CCNS(=O)(=O)c1cccc2nsnc12)N1CCN(c2ccccn2)CC1,-24%
20,CC(=O)Nc1ccc(OCC(O)CN2CCN(S(=O)(=O)c3ccc(NC(C)=O)cc3)CC2)cc1 (centres unmarked),-8.63%
21,O=C(CSc1nncn1-c1ccccn1)Nc1ccccc1Cl,4.16%
22,CCOc1cccc2sc(Cl)nc12,13.7%

row,SMILES,"hERG current change (%, negative = inhibition) at 10uM"
1,CC(C)(c1ccccc1)c1ccc(OCCN)cc1.Cl,-20.2%
2,O=C(O)/C(=C\c1cn(-c2ccccc2)nc1-c1cccnc1)NC(=O)c1ccccc1,7.21%
3,CN(C)C(=O)c1ccc(NC(=O)c2cccc(S(=O)(=O)N3CCCc4ccccc43)c2)cc1,-8.06%
4,O.O=C([O-])c1ccn2c(C(=O)c3ccccc3)c(-c3ccccc3)cc2c1,12.8%
5,O=C(O)/C(=C\c1cccc(C(F)(F)F)c1)c1ccc(S(=O)(=O)N2CCCC2)s1,5.74%
6,COc1ccccc1CC(=O)Nc1ccc(S(=O)(=O)N2CCN(C)CC2)cc1,14.4%
7,COc1ccc(-c2nc(Cn3c(SCc4cccc(F)c4)nc4ccncc43)c(C)o2)cc1OC,-62.4%
8,Cc1nn(Cc2ccccc2Cl)c(C)c1C(=O)OCC(=O)N1CC(C)OC(C)C1 (centres unmarked),1.43%
9,Cc1c(NC(=O)/C(C#N)=C/c2ccc(-c3cccc(Cl)c3)o2)c(=O)n(-c2ccccc2)n1C,-24.5%
10,COc1ccc(C2C(C#N)=C(N)OC3=C2C(=O)CC(C)(C)C3)cc1Cn1nc(C)c([N+](=O)[O-])c1C (centres unmarked),-50.6%
11,CC(=O)O/N=C(/c1nonc1N)N1CCN(c2ccc([N+](=O)[O-])cc2Cl)CC1,-33.9%
12,CC(NC(=O)CCC(=O)NCc1ccc(F)cc1)c1ccccc1 (centres unmarked),13.3%
13,Cl.N=c1sccn1CC(=O)N1CCc2ccccc21,-8.84%
14,O=C(Nc1ncc2c(n1)CC(c1ccc(Cl)cc1)CC2=O)c1ccco1 (centres unmarked),-71.6%
15,CCN(CC)C(=O)CSc1nc2c(sc(=S)n2-c2ccccc2OC)c(=O)n1-c1ccccc1,-4.22%
16,O=C(Cc1ccc(-c2ccccc2)cc1)NCCN1CCOCC1,0.566%
17,CC(=O)NS(=O)(=O)c1ccccc1,9.31%
18,O=C(OCC(=O)N1CCN(C(=O)c2ccco2)CC1)c1ccc(Cl)cc1,-38.7%
19,COc1cc2c(cc1OC)/C(=C/c1ccc(Cl)cc1)C(=O)OC2,-36.4%
20,CSCC[C@H](NC(=O)OC(C)(C)C)C(=O)N/N=C/c1cc2ccc(C)cc2nc1Cl,-7.13%
21,Cc1ccc(S(=O)(=O)NCc2cccnc2)cc1C(=O)N1CCCC1,20.3%
22,Cc1ccccc1C(=O)NC(=S)Nc1ccc(S(=O)(=O)N2CCN(C)CC2)cc1,7.75%

row,SMILES,"hERG current change (%, negative = inhibition) at 10uM"
1,O=C(c1ccoc1)N1CCCC(N2CCN(c3cccc(C(F)(F)F)c3)CC2)C1 (centres unmarked),-55.5%
2,O=C(O)c1cc(NC(=O)c2cccc(F)c2)cc(NC(=O)c2cccc(F)c2)c1,15.4%
3,CCCOc1ccccc1N/C(N)=N/c1nc(C)cc(C)n1,-85.8%
4,O=C(Nc1ccc(N2CCOCC2)c(F)c1)c1cccs1,1.9%
5,COc1cc(N)ccc1NC(=O)c1cc2ccccc2o1,13.1%
6,O=C(O)c1ccc2c(c1)SC1=NS(=O)(=O)CCN12,8.48%
7,Cc1ccc(OCCCN2CCOCC2)c([N+](=O)[O-])c1.O=C(O)C(=O)O,-12%
8,COc1cccc(N2CCN(C(=O)CC(NC(=O)c3ccccc3)c3ccccc3)CC2)c1 (centres unmarked),-65%
9,CC(=O)NCCC(=O)Nc1cc(S(=O)(=O)N2CCCCC2)ccc1N1CCCCC1,-5.37%
10,CCN=C1SC(C(N)=O)CC(=O)N1CC (centres unmarked),12.9%
11,NC(=O)c1ccc(SCC(=O)OCC(=O)NCC2CCCCC2)c([N+](=O)[O-])c1,-5.21%
12,COc1cccc(NC(=S)N(C)C2CCN(C)CC2)c1,11%
13,O=C(c1ccco1)N1CCN(c2nc3ccsc3c(=O)s2)CC1,-79%
14,CCn1c(N2CCN(C(=O)Nc3ccc(F)cc3)CC2)nc2ccccc21,-68.2%
15,Cc1ccc(S(=O)(=O)N2CCN(C(=O)c3ccc([N+](=O)[O-])cc3)C2)cc1,-60%
16,COc1cc(NC(=O)c2ccc(COCC(F)(F)F)o2)cc(OC)c1OC,-16.8%
17,COc1cc(C(=S)N2CCCCC2)ccc1OCC(=O)Nc1ccccc1Cl,18.9%
18,COC(=O)c1cc(NS(=O)(=O)c2cccc(Cl)c2)ccc1N1CCOCC1,2.66%
19,O=C(COc1ccc(Br)cc1CNC1CCCCC1)NCCc1ccccc1,-77%
20,CC(C)NCc1cccc([N+](=O)[O-])c1.O=C(O)C(=O)O,3.39%
